Bioassay records from PubChem.
Most compounds without a hit are left out; they make up all but 2.8% or so of the library.
dFosB activator = mouse delta FosB homodimer activation; P13346; purified delta FosB, TAMRA-CDK5 oligo fluorescence polarization; percent of positive-control signal above neutral wells; activation, % at 25 µM; 0.99% of 340,000 active; AID 493131;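 active = mean activation above about 17%, with every replicate also reaching it, limit read from the data, passing the limit was not always enough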
FGF22 binding-1 = binders of recombinant human FGF22 by thermal shift; Q9HCT0; SYPRO orange fluorescence; percent of sucrose octasulfate shift, DMSO zero; activity (Tm shift, normalised), % at 9.99 µM; 1.5% of 340,000 active; AID 651658;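 active = mean Tm shift, scaled 0 neutral to 100 positive control, at about 1.3% or above, every replicate too, limit read from the data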
Target sequence (Q9HCT0 whole entry, looked up): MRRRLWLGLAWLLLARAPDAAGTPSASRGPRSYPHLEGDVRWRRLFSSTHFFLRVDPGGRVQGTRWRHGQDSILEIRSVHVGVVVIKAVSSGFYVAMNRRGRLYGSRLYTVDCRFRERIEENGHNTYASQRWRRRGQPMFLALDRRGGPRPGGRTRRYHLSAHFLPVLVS
SIRT5 block = sirtuin-5 (human) deacylase inhibition; Q9NXA8; inhibition, % at 15 µM; Purified SirT5, succinyl-peptide AMC, trypsin-coupled fluorescence; 1.1% of 330,000 active; AID 652115; in the data active = inhibition above about 15%
PglD DTNB = inhibitors of Campylobacter jejuni PglD acetyltransferase | purified PglD enzyme, DTNB colorimetric CoA detection | inhibition, % at 12.5 µM | 0.098% of 360,000 active; in the data active = inhibition above about 16%, passing the limit was not always enough
CDK5 inh = blocks human CDK5/p35 kinase activity; Recombinant CDK5/p35, ADP-Glo luminescence, 60 min; inhibition, % at 10 µM; 0.01% of 330,000 active; AID 488839;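 active = highest replicate inhibition of at least 50% and at least 75% of replicates reaching 50%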
PvdQ inh = blocks Pseudomonas aeruginosa PvdQ acylase activity | inhibition, % at 10 µM | purified PvdQ acylase, fluorescence plate reader | 0.063% of 340,000 active; in the data active = inhibition above about 30%, passing the limit was not always enough
FGF22 binding-2 = binders of human FGF22 by thermal shift; shares compounds with FGF22 binding-1; recombinant FGF22 thermal shift, SYPRO orange fluorescence; thermal shift activity, °C (ΔTm) at 38 µM; 2% of 1,000 active;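 active = fitted rise in melting shift crosses a set limit at or below the top valid dose tested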
FGF22 TSA = binders of human FGF22 by thermal shift. 50 tested, under 10 active. Tm shift (activity), % at 38 µM. shares compounds with FGF22 binding-1. Thermal shift assay, SYPRO orange, melting temperature shift;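 active = compounds whose fitted dose curve of melting temperature shift rises past a set threshold within the tested doses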
TSA no protein = shows thermal shift signal without protein, FGF22 counter-screen; 2% of 1,000 active; shares compounds with FGF22 binding-1; compound-only SYPRO orange thermal shift counter-screen, no protein; AID 743019; AC50, µM (titrated, usually from 38 µM);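 active = rising signal whose fitted curve reaches the 0.54 level within the top valid dose, showing a melting point, actives reach about 13 µM in these data; inactive = the rest, including activity in the opposite direction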; also: value is where the raw curve crosses a fixed level and not half-maximal
Numbers stand for hits; . = inactive; / = no result shown.

SMILES | dFosB activator | FGF22 binding-1 | SIRT5 block | PglD DTNB | CDK5 inh | PvdQ inh | FGF22 binding-2 | TSA no protein | others
COc1ccc(N(CC(=O)N/N=C/c2ccc(OC)c(OC)c2)S(=O)(=O)c2ccccc2)cc1 | . | 1.5 | . | . | . | . | . | .
CC(=O)NC[C@@H]1[C@H](c2ccc(-c3ccccc3)cc2)[C@H](CO)N1C(=O)C1CCC1 | / | . | . | . | / | / | / | /
COc1ccc2c3c(n(C)c2c1)[C@@H](CO)N(CC1CCOCC1)CC31CN(CC2CCOCC2)C1 | / | . | / | / | / | / | / | /
CO[C@H]1CN(C)C(=O)c2ccc(NC(=O)Nc3cc(F)ccc3F)cc2OC[C@@H](C)NC[C@H]1C | / | . | . | . | / | / | / | /
CCC(=O)N1[C@H](CO)[C@@H](c2ccccc2)[C@H]1CN(C)C(=O)CN1CCOCC1 | / | 1.6 | . | . | / | / | . | .
COc1ccc(/C=N/NC(=O)c2ccncc2)cc1CN1CCOCC1 | . | . | . | / | . | . | / | /
CC(C)NC(=O)N1C[C@@H]2[C@H](c3ccccc31)[C@@H](CO)N2Cc1ccccn1 | / | 15 | . | . | / | / | . | .
CCS(=O)(=O)N1CC(=O)N2[C@H](CO)[C@@H](c3ccc(-c4ccccc4F)cc3)[C@@H]2C1 | / | 1.3 | . | / | / | / | . | .
Nc1ccc(C(=O)Nc2ccc(OC(F)(F)C(F)F)c(NC(=O)c3ccc(N)cc3)c2)cc1 | . | 1.7 | / | . | . | . | . | .
COc1ccc2c3c([nH]c2c1)[C@@H](CO)N(Cc1ccccc1)CC31CN(C(C)=O)C1 | / | . | / | / | / | / | / | /
CCCNC(=O)N1CC2(CCN(CC3CCOCC3)CC2)c2c(n(C)c3cc(OC)ccc23)[C@@H]1CO | / | . | / | / | / | / | / | /
Nc1cc(Cl)ccc1Oc1ccccc1 | . | / | / | . | . | . | / | /
Cc1ccc(NC(=O)c2ccc(S(=O)(=O)NCc3cccnc3)cc2)c(C)c1 | . | 1.6 | . | . | . | . | . | .
COC(=O)Cc1n[nH]c(=O)c2ccccc12 | . | 12 | . | . | . | . | . | .
Cc1cc(C)cc(N(C(=O)c2sc(C)nc2C)C(C(=O)NCc2ccco2)c2ccccc2)c1 (configuration not stated) | . | . | . | . | . | . | / | /
O=C(COC(=O)c1ccccc1Br)NCCC1=CCCCC1 | . | 23.9 | . | . | . | . | . | .
CC(=O)Nc1ccc(NC(=O)Nc2ccccc2)cc1 | . | 1.8 | . | . | . | . | . | . | FGF22 TSA=.
C[C@@H]1CN([C@H](C)CO)C(=O)c2cc(C3=CCCC3)cnc2O[C@H]1CN(C)C(=O)C1CCOCC1 | / | . | . | . | / | / | / | /
COc1ccc(Nc2nc3ccc(OC)cc3s2)cc1 | . | 1.5 | 16 | / | . | . | . | . | FGF22 TSA=.
CCCNC(=O)N(C)C[C@H]1Oc2ncc(C#CCc3ccccc3)cc2C(=O)N([C@H](C)CO)C[C@@H]1C | / | . | . | . | / | / | / | /
CCCCNC(=O)c1onc(CSc2ccc(F)c(F)c2)c1C(=O)NCCCC | . | 30.9 | . | . | . | . | . | 6.27µM
O=C(CN1CCOCC1)N[C@@H]1CC[C@H](CCNC(=O)C2CCCC2)O[C@@H]1CO | / | . | . | . | / | / | / | /
C[C@H]1CN([C@@H](C)CO)C(=O)c2cc(NC(=O)CCC(F)(F)F)ccc2O[C@H]1CN(C)CC1CC1 | / | 1.8 | . | . | / | / | . | .
CC=Cc1ccc2n(c1=O)C[C@H]1[C@H](CO)[C@@H](C(=O)N(C)C)[C@@H]2N1S(=O)(=O)c1ccccc1C (mixture of isomers) | / | / | . | / | / | / | / | /
C[C@@H]1CN([C@H](C)CO)C(=O)c2cccc(NC(=O)c3nc4ccccc4s3)c2O[C@@H]1CN(C)C(=O)Nc1cccc2ccccc12 | / | . | . | . | / | / | / | /
C[C@@H]1CCCCO[C@@H](CN(C)C(=O)Nc2ccc(F)cc2)[C@H](C)CN([C@@H](C)CO)C(=O)c2cc(NC(=O)Cc3ccccc3)ccc2O1 | / | . | . | . | / | / | / | /
CCOc1ccc(NC(=O)c2cccc(-n3cccc3)c2)cc1S(=O)(=O)N1CCOCC1 | . | 2.3 | . | . | . | . | . | .
COCCN1CCN(Cc2nc(Cc3ccc(OC)c(OC)c3)no2)CC1 | . | 8.0 | . | . | . | . | . | .
